Common to all, as to test: NCI-60 one-dose screen, 48 h (100 = growth as untreated, 0 = no growth, -100 = all killed)
Common to all, as to settings: 10 µM unless noted

The subject of test [1] is DU-145 prostate.
Test [2] deals with K-562 leukemia.
Test [3] deals with MALME-3M melanoma.
In test [4] the test system is MDA-MB-231 breast.
The test system of test [5] is RXF 393 renal.
Test [6] has as its system SF-268 CNS.
The test system of test [7] is SF-295 CNS.
In test [8] the test system is SF-539 CNS.
The test system of test [9] is UACC-257 melanoma.
The subject of test [10] is M14 melanoma.
Test [11] has as its system HCT-15 colon.
Test [12] has as its system HT29 colon.
Test [13] has as its system SNB-75 CNS.
Test [14] has as its system SNB-19 CNS.
For test [15], the system named is U251 CNS.
The subject of test [16] is PC-3 prostate.
The subject of test [17] is SK-MEL-5 melanoma.
Test [18] has as its system UACC-62 melanoma.
Test [19] concerns LOX IMVI melanoma.
For test [20], the system named is SK-MEL-28 melanoma.

SMILES strings stand for the structures. Compounds without any hit were thinned out: in the full panel of roughly 83,000, 20% have a hit.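 The endpoint reported here, percent growth, reads 100 for growth as untreated, 0 for no net growth and -100 for all cells dead.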 Unmarked numbers belong to inactive results. Active and inactive are the calls of the source. How the source made its calls: active means growth percent below 10; inactive means the rest.

Take `O=[N+]([O-])c1cccc2cc(S(=O)(=O)O)ccc12`: the growth is 105% in [1]; 80.7% in test [2]; 102% in [3]; 105% in test [4]; 122% in test [5]; 104% in test [6]. Further, the growth in test [7] is 104%; in test [8], 99.4%; in test [9], 91.9%; in test [10] it was 107%; in [11] it was 103%; in [12] it was 87.5%. In addition, the growth was 118% in test [13]; 106% in test [14]; 94.7% in test [15]; 84% in test [16]; 103% in test [17]; 100% in test [18]. In addition, the results for the growth in [19] and in test [20] were 92.1% and 111%, respectively.
For the molecule `COCCNC(C(=O)c1ccccc1)c1ccccc1` (stereo not given), the growth in test [1] was 107%; in test [2] it was 103%; in test [3], 102%; in test [4], 102%; in [5] it was 101%; in test [6] it was 94.3%. For the same molecule, the growth in test [7] is 98%; in test [8], 99.7%; in [9], 97.6%; in test [10] it was 100%; in test [11], 99.6%; in test [12], 107%. The growth is 88.2% in [13]; 97% in test [14]; 95.1% in test [15]; 92.7% in test [16]; 96.6% in test [17]; 97.9% in [18]. Further, the growth in [19] was 103%; in test [20], 105%.
`COc1ccc(/C(=C/c2cc(OC)c(OC)c(OC)c2)[N+](=O)[O-])cc1`: the growth in test [1] was 16.3%; in test [2], 3.58% (active); in test [3] it was -10.8% (active); in test [4] it was 9.98% (active); in [5], -85.1% (active); in test [6] it was 17.6%. The growth in test [7] is 103%; in test [8], -11.3% (active); in [9], 31.8%; in test [10], 2.06% (active); in [11], -41.3% (active); in test [12], -14.2% (active). The growth in test [13] was 49.2%; in [14], 55.2%; in [15], 5.34% (active); in [16], 35.1%; in [17], 70.7%; in [18] it was -7.25% (active). For the same molecule, the values for the growth in test [19] and in test [20] were -80.3% (active) and 1.77% (active), respectively.
For `COc1ccc(/C=C2/C(=O)Nc3cc(Cl)c(-c4csc(N)n4)cc32)cc1`, the growth is 67.5% in [1]; 13.6% in test [2]; 75.1% in [3]; 27.3% in test [4]; 59.7% in [5]; 58.7% in [6]. The growth was 52.4% in test [7]; 37.8% in test [8]; 82.7% in [9]; 29.9% in test [10]; 39.9% in test [11]; 27.9% in test [12]. Besides, the growth in test [13] was 37.5%; in test [14], 45.5%; in test [15], 46.3%; in test [16] it was 50.3%; in test [17], 19.1%; in test [18], 37.6%. Also, the growth in test [19] was 48.6%; in test [20] it was 70.1%.
`C/C(=N/O)c1ccc(NC(=O)Cn2nc(-c3ccc(Cl)cc3)nc2N)cc1`: the growth is 104% in [1]; 99.3% in test [2]; 102% in test [3]; 82.7% in [4]; 100% in test [5]; 89.2% in [6]. In addition, the growth in test [7] is 107%; in [8] it was 97.3%; in test [9] it was 73%; in test [10], 107%; in test [11], 114%; in [12], 86.8%. Further, the growth in test [13] is 87.3%; in [14], 89.1%; in test [15], 90.3%; in test [16], 71.8%; in [17], 98.1%; in test [18], 91.8%. Moreover, the growth in [19] was 97%; in [20] it was 114%.
Consider `O=C(NCCNc1nccc(-c2c(-c3cccc(O)c3)nc3sccn23)n1)c1cccc(C(F)(F)F)c1`, for which the growth is 91.4% in [1]; 56.2% in [2]; 0.753% (active) in test [3]; 76.2% in [4]; 79.9% in [5]; 86.7% in test [6]. In addition, the growth is 69.6% in [7]; 100% in [8]; 14.4% in test [9]; 17.5% in test [10]; 87.8% in [11]; 81.1% in test [12]. For the same molecule, the growth was 73.8% in test [13]; 116% in test [14]; 84.8% in test [15]; 67.3% in test [16]; 52.6% in test [17]; 3.21% (active) in test [18]. Further, the growth in [19] was 53.4%; in test [20] it was 38.5%.
Take `C[C@]12CC[C@@H]3c4ccc(O)c(N)c4CC[C@H]3[C@@H]1CC[C@@H]2O`: the growth is 110% in [1]; 79.8% in [2]; 129% in test [3]; 115% in test [4]; 116% in test [5]; 98.9% in test [6]. Also, the growth in test [7] is 108%; in [8], 106%; in test [9], 82.5%; in [10], 100%; in [11], 101%; in [12], 103%. The growth in test [13] was 94.3%; in test [14] it was 109%; in test [15] it was 110%; in [16] it was 97.6%; in [17] it was 99.5%; in test [18] it was 97.1%. Further, the values for the growth in test [19] and in [20] were 96.7% and 118%, respectively.
